Screens: PubChem, National Center for Advancing Translational Sciences (NCATS)
TDP1 block: TDP1 (human) enzyme inhibition; Q9NUW8; recombinant TDP1, AlphaScreen DNA substrate cleavage; Potency, µM (doses to about 130 µM), for the others: at the top dose activity change, negative = inhibition, most hits filed as inhibitors; 350,000 compounds, 0.28% hits; also: potency is read from the fitted curve at half-maximal effect; nearly all actives have a fitted effect of over 40% in size
Target sequence (Q9NUW8 whole entry, looked up): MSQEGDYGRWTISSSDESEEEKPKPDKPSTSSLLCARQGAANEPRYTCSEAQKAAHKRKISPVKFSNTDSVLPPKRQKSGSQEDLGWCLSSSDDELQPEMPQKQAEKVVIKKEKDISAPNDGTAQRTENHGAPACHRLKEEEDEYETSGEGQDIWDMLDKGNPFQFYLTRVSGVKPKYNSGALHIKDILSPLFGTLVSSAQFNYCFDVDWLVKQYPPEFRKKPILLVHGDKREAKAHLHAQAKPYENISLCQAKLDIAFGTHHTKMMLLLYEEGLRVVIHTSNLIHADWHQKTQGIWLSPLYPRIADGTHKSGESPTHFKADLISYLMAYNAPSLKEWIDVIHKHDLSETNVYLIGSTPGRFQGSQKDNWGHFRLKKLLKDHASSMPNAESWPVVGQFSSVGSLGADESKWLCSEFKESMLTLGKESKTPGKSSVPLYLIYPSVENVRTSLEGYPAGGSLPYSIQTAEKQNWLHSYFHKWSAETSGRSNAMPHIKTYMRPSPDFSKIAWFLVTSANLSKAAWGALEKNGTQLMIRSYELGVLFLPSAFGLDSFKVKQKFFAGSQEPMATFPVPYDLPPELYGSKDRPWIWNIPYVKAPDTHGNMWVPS
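AlphaScreen read-out: signal falls as enzyme removes the 3' tyrosine-FITC from a 5'-biotinylated DNA oligo (15 nM, 5 min, RT). Enzyme was E. coli-made recombinant Tdp1 at 1 nM, exposed to compound for 15 min beforehand; beads 10 ug/ml, 10 min.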
DT40 TDP1 CPT: DT40-hTDP1 cell growth loss with CPT; chicken DT40 Tdp1-/-;hTDP1 cells + 20 nM CPT, ATP luminescence, 48 h; Potency, µM (titrated, usually from 46.2 µM), without a hit: at the highest dose activity change, negative = growth inhibition, hits mostly inhibitors; 420,000 compounds, 12% hits; AID 686979; also: potency is read from the fitted curve at half-maximal effect; nearly all actives have a fitted effect of over 55% in size
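Cell growth measured by CellTiter-Glo luminescence after a minimum 48 h, 37 C compound exposure with 20 nM CPT in Tdp1-knockout DT40 cells stably expressing hTDP1, seeded 400/well; qHTS titration format.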
IL1B secr inh: inhibitors of inflammasome signaling (IL-1 beta secretion) | activity change, % at 57.5 µM | THP-1 LPS/ATP IL-1B secretion, AlphaLISA, 16 h; active compounds read low | 360,000 compounds, 4.7% hits; in the data active = activity change below about -50%; inconclusive = mostly about -30% to -49%
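THP-1 cells pretreated 1 hr with compounds (up to 57.5 uM final), then stimulated with LPS (250 ng/mL final) plus ATP (1.25 mM final); secreted IL-1B measured by AlphaLISA after 16 hr, decreased signal indicating inhibition.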
ELG1 DNA repair: inhibitors of ELG1-dependent DNA repair in HEK293T cells | HEK293T ELG1-luciferase reporter, luminescence, 16 h; DNA damage induced by 5-fluorouridine | Potency, µM (titrated, usually from 46.1 µM), for the others: top-dose activity change, negative = inhibition, most hits filed as inhibitors | 330,000 compounds, 2.3% hits; also: potency is read from the fitted curve at half-maximal effect; nearly all actives have a fitted effect of over 55% in size
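Overnight (16 hr) co-exposure of 2,000 cells/well to 5-fluorouridine and compound at 37 °C preceded detection. Luciferase was quantified via ONE-Glo luminescence; loss of signal denotes inhibition.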
DT40 TDP1 no CPT: qHTS for Inhibitors of human tyrosyl-DNA phosphodiesterase 1 (TDP1): qHTS in cells in absence of CPT; DT40 Tdp1-/- hTDP1 cells, no CPT, ATP luminescence, 48 h; Potency, µM (highest dose often 46.2 µM), for the others: at the highest dose activity change, negative = growth inhibition, most hits filed as inhibitors; 420,000 compounds, 15% hits; AID 686978, 2013; also: potency is read from the fitted curve at half-maximal effect; nearly all actives have a fitted effect of over 55% in size
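Readout: luminescence from CellTiter-Glo after 30 min in the dark at RT. Cells: DT40 Tdp1-/- with stable hTDP1, 400/well. Exposure: compounds alone, ≥48 hr, 37 °C.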
Giardia kill: kills Giardia lamblia; Giardia lamblia trophozoite viability; activity change, % at 7.66 µM, hits read low; 340,000 compounds, 0.15% hits; AID 540267; in the data active = activity change below about -80%; inconclusive = between about -30% and that limit;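 also: parasites exposed to compound for two days anaerobically before the ATP read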
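Trophozoite viability was measured as ATP-dependent luminescence, read 15-30 min after reagent addition. Before that, parasites at 100 cells/well were exposed to compounds for 48 h, anaerobically, at 37 deg C.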
An asterisk follows results filed as active; ? = inconclusive; . = not tested or not shown; [ ] = dose if it differs, or a comment. An excerpt weighted towards active compounds, which were near 19% of everything screened. Unless noted, calls follow the shape of the dose curve; as a rule, active = well fitted curve in the direction sought with a large enough effect; inconclusive = small, poorly fitted or top-dose-only effect, or another doubt; inactive = no such curve, though single readings can be large; an effect the other way counts as inactive or inconclusive. % is scaled to controls: 0 for no effect and ±100 for the full control effect.

SMILES	TDP1 block	DT40 TDP1 CPT	IL1B secr inh	ELG1 DNA repair	DT40 TDP1 no CPT	Giardia kill
COCCCn1c(-c2ccc(OC)cc2)nc2nc3ccccc3nc21	2%	.	.	?	.	.
COc1cc2c(cc1OC)CC(=O)NC=C2	9%	7%	2	?	-4%	12
C/C(=N\NC(=O)C1(C)CC1(Br)Br)c1ccc(NC(=O)c2ccc(C)o2)cc1 (configuration not stated)	5%	13µM*	51	?	18µM*	6
C=CCNC(=O)CSc1nc2sc3c(c2c(=O)n1CCC)CCC3	15%	?	-8	?	15µM*	28
O=C(c1ccccc1)N(Cc1ccco1)Cc1cccs1	5%	?	.	.	13µM*	.
CC(C)(C)OC(=O)NCCCC[C@H](NC(=O)c1nc[nH]c1C(=O)N1CCN(C(=O)OC(C)(C)C)CC1)C(=O)OC(C)(C)C	8%	?	-8	-12%	23µM*	-6
CCOC(=O)C1CCN(Cc2cn3c(-c4ccc(OC)cc4)nnc3s2)CC1	7%	21µM*	.	.	?	.
CC(=O)Nc1ccc(S(=O)(=O)N2CCC(n3cnc4cc(F)ccc43)CC2)cc1	6%	?	-3	10µM*	?	-14
CC(=O)N1CCN(C)CC1	-4%	-5%	.	.	-6%	.
CCOC(=O)CC(NS(=O)(=O)c1ccc2[nH]c3c(c2c1)CCCC3)c1ccccc1Cl (configuration not stated)	6%	18µM*	.	.	?	5
CCCCN(C=O)c1c(CC)nc2ccc(C(=O)NCc3ccccc3OC)cn12	.	?	-6	.	?	.
Cc1[nH]c(C)c(S(=O)(=O)N2CCN(c3cccc(Cl)c3)CC2)c1C(=O)N1CCCCC1	7%	21µM*	-3	16%	21µM*	20
CCN(CC)c1ccc(C(=O)N/N=C(\C)c2ccc(OC)c(OC)c2)cc1	5%	-4%	6	0%	26µM*	-17
COc1cc(OC)c(C2C(C#N)=C(C)NC(C)=C2C#N)c(C(=O)O)c1	-1%	-6%	1	-8%	2%	9
CC(=O)c1c(C)[nH]c(C(=O)COC(=O)c2ccc(Cl)nc2)c1C	0%	13%	7	29%	-8%	24
CCOC(=O)N1CCc2[nH]c3ccc(C)cc3c2C1	-6%	15µM*	?	?	23µM*	3
CCC1(C2CCN(C(=O)c3cc(C)cc(C)c3)CC2)NC(=O)N(CCc2scnc2C)C1=O (configuration not stated)	.	-5%[9.04 µM]	.	.	-17%	.
O=S(=O)(Nc1ccc(Br)cn1)c1ccc2ccccc2c1	3%	17%	?	11%	-20%	21
COc1ccc(NC(=O)Cn2cc(C(=O)c3ccccc3)c(=O)c3cc(OC)ccc32)c(OC)c1	4%	-10%	.	.	-2%	.
CCOC(=O)N1CCN(C(=O)CSc2nnc3[nH]c(=O)c(C)c(C)n23)CC1	.	0%	2	12%	-3%	3
Cc1ccccc1-c1nc2cc(Cl)ccc2c(=O)o1	.	?	0	-2%	16µM*	22
Cc1cc(C)n(-c2nc3ccccc3nc2Nc2ccc(Cl)c(Cl)c2)n1	-4%[12.3 µM]	-5%	.	.	-15%	.
CC(C)(C)c1ccc(-c2nc(SCCOc3ccc(Cl)cc3)n3[nH]c(=O)cc3n2)cc1	5%	18µM*	.	.	-80%	.
CCCN(C(=O)c1cc(S(=O)(=O)N2CCN(CC)CC2)ccc1Cl)C1CCS(=O)(=O)C1 (configuration not stated)	.	-18%	-9	.	-2%	-2
CN1CCC[C@H]1CCNC(=O)c1c(-c2ccsc2)sc2ccccc12	0%	-2%	-21	0%	1%	-3
COc1cc(OC)cc(C(=O)Nn2cc(C(=O)Nc3ccccc3F)c3ccccc3c2=O)c1	3%	23µM*	-8	?	?	-25
C[C@H]1COC(=O)[C@H](Cc2ccc(F)cc2)C/C=C\C[C@H](CC(=O)N(CCO)Cc2ccccc2)C(=O)N1	1%	?	-1	?	?	-4
